Composite z-score and z-score data for five compounds are collected here from PubChem BioAssay.

SMILES strings stand for the structures. Calls of active or inactive are those of the source. Unless noted, no rule for the calls is given here.

Test [1] deals with Wnt5a (protein binding on small-molecule microarray). Briefly: Wnt5a binders on small-molecule microarray, primary screen, biophysical, 635/667 nm fluorescence (AID 1142).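 Also: fluorescence read at 667 nm with signal to noise per printed feature.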 The note with it: 635 nm fluorescence, higher = more signal.
Test [2] in a line: cell viability in Huh7 cells, primary screen, cytotoxicity control for HCV replication inhibitor project, CellTiter-Glo luminescence, basal, 48 h (AID 1143).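 Also: Huh7 hepatoma cells carrying a hepatitis C replication reporter with no stimulus; test concentration not given here.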 As to conditions: Huh7 HCV replicon, higher = more signal, called active from +8 up or from −8 down. In general terms: In ATP-based viability assays light output follows the ATP content of the culture.
Test [3] can be described thus: P. aeruginosa biofilm formation inhibitors, primary screen, PAO1 strain, BacTiter-Glo luminescence, LB-PBS (AID 1144). As to conditions: 12 h, higher = more signal.
Test [4] in a line: CREB reporter modulators without forskolin, primary screen, cell-based, PC12, CRE-LacZ reporter, unstimulated (AID 1145). The note with it: no forskolin, luminescence, 4.5 h, higher = more signal, called active from +8 up or from −8 down.
Test [5] in a line: CREB reporter modulators under forskolin, primary screen, cell-based, PC12, CRE-LacZ reporter, forskolin-stimulated (AID 1146).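 Also: PC12 cells with 6xCRE LacZ reporter stimulated by forskolin 10 µM; beta-galactosidase reporter signal reflecting CREB driven transcription.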 As to conditions: luminescence, 4.5 h, higher = more signal, called active from +8 up or from −8 down.
In test [6] the target is Streptavidin (Streptomyces avidinii) (UniProt P22629). As to the kind of experiment: streptavidin binders on small-molecule microarray, primary screen, artefact control for SMM compound annotation, biophysical, 635/667 nm fluorescence (AID 1147).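 Also: signal reflects streptavidin binding to arrayed compounds as a control protein.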 The note with it: streptavidin binding, higher = more signal.
The nature of test [7]: small-molecule binders of probe aInhba, primary screen, biochemical, small-molecule microarray, 635/667 nm fluorescence (AID 1148).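 Also: score merges 667nm spot fluorescence with signal-to-noise for antibody binding to printed compounds.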 The note with it: higher = more signal.
Test [8] addresses Torsin-1A (Homo sapiens) (UniProt O14656). As to the kind of experiment: torsin A binders from cell lysate, primary screen, small-molecule microarray, wild-type, 635/667 nm (AID 1149). As to conditions: COS7 hTOR1A-WT lysate, 635 nm fluorescence, higher = more signal.
The target is the same in test [9]. Briefly: small-molecule binders of mutant TOR1A in lysate, primary screen, cell lysate, small-molecule microarray, COS7 lysate, 635/667 nm fluorescence (AID 1150).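 Also: score pools 667 nm emission and signal to noise measuring lysate protein binding.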 The note with it: COS7 hTOR1A mutant lysate, 635 nm fluorescence, higher = more signal.
For test [10], the system named is Sonic hedgehog protein (Shh). As to the kind of experiment: small-molecule binders of Shh protein, primary screen, biochemical, small-molecule microarray, 635/667 nm fluorescence (AID 1151).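 Also: Shh protein binding to compounds spotted on small-molecule microarray slides; score combines spot fluorescence intensity with signal-to-noise across triplicate slides.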 As to conditions: small-molecule microarray binding, 635 nm fluorescence; higher = more signal.
A short description of test [11]: E. coli DRC41 culture turbidity changes, primary screen, E. coli filamentation inducer project, strain DRC41, OD650, 48 h (AID 1152).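 Also: E. coli MC1000 strain DRC41 lacking acrAB efflux pump and sulA.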 As to conditions: E. coli DRC41 (acrAB sulA), higher = more signal, called active from +8 up or from −8 down.
Test [12] is described as follows: small-molecule binders of probe aLefty1, primary screen, biochemical, small-molecule microarray, 635/667 nm fluorescence (AID 1153).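 Also: score merges spot fluorescence with signal-to-noise ratio from the scanned slide images.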 The note with it: higher = more signal.
Test [13] can be described thus: PSAC antagonists in infected red cells, primary screen, cell-based, P. falciparum Indochina, OD700, 1 h (AID 1154). As to conditions: P. falciparum Indochina infected RBC osmotic lysis, higher = more signal, called active from +8 up or from −8 down.
A short description of test [14]: PSAC antagonists in infected red cells, primary screen, cell-based, P. falciparum Indochina, OD700, 2 h (AID 1155).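 Also: lysis reports solute entry through the parasite surface anion channel PSAC; channel blockers reduce lysis of infected cells.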 As to conditions: P. falciparum Indochina infected erythrocytes, osmotic lysis OD700; higher = more signal, called active from +8 up or from −8 down.
Test [15] in a line: osmotic lysis modulators in infected erythrocytes, primary screen, PSAC antagonist project, cell-based, P. falciparum Indochina, OD700, 3 h (AID 1156). As to conditions: higher = more signal, called active from +8 up or from −8 down.
The nature of test [16]: PSAC antagonists in infected red cells, primary screen, cell-based, P. falciparum Indochina, OD700, 18 h (AID 1157). The note with it: P. falciparum Indochina infected erythrocytes, osmotic lysis OD700, 18 h; higher = more signal, called active from +8 up or from −8 down.
Test [17] in a line: modulators of S6 phosphorylation in cells, primary screen, cell-based, A549, cytoblot, luminescence, serum-stimulated (AID 1158).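 Also: serum-stimulated A549 lung adenocarcinoma cells; signal is phosphorylated S6 detected by cytoblot immunostaining with HRP secondary.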 The note with it: A549 phospho-S6 cytoblot, 5 h, higher = more signal.
The target in test [18] is NADPH oxidase 2 (Homo sapiens) (UniProt P04839). As to the kind of experiment: NOX2-dependent H2O2 signal modulators, primary screen, NOX inhibitor project, cell-based, HEK293-NOX2, PMA-stimulated, Amplex Red fluorescence (AID 1159). Also: test concentration not given here. The note with it: 45 min, higher = more signal, called active from +8 up or from −8 down.
Test [19] deals with NADPH oxidase 4 (Homo sapiens) (UniProt Q9NPH5). Briefly: NOX4-dependent H2O2 signal modulators, primary screen, NOX inhibitor project, cell-based, HEK293-NOX4, tetracycline-induced, Amplex Red fluorescence (AID 1160). As to conditions: 45 min, higher = more signal, called active from +8 up or from −8 down.
Test [20] concerns the target NADPH oxidase 5 (Homo sapiens) (UniProt Q96PH1). As to the kind of experiment: NOX5-dependent H2O2 signal modulators, primary screen, NOX inhibitor project, cell-based, HEK293-NOX5, Amplex Red fluorescence (AID 1161). The note with it: HEK293-NOX5, ionomycin, 45 min, higher = more signal.

Torsin-1A (Homo sapiens), sequence (O14656 whole entry, looked up): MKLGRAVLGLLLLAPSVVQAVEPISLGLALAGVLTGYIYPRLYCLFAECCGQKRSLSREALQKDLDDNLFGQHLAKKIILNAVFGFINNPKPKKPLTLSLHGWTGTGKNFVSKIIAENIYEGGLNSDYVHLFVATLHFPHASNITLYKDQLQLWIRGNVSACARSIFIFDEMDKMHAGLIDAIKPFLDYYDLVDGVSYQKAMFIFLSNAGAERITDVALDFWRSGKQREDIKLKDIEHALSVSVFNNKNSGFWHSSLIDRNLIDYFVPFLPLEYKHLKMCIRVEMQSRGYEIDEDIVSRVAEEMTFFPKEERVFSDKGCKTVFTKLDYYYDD
NADPH oxidase 5 (Homo sapiens), sequence (Q96PH1 whole entry, looked up): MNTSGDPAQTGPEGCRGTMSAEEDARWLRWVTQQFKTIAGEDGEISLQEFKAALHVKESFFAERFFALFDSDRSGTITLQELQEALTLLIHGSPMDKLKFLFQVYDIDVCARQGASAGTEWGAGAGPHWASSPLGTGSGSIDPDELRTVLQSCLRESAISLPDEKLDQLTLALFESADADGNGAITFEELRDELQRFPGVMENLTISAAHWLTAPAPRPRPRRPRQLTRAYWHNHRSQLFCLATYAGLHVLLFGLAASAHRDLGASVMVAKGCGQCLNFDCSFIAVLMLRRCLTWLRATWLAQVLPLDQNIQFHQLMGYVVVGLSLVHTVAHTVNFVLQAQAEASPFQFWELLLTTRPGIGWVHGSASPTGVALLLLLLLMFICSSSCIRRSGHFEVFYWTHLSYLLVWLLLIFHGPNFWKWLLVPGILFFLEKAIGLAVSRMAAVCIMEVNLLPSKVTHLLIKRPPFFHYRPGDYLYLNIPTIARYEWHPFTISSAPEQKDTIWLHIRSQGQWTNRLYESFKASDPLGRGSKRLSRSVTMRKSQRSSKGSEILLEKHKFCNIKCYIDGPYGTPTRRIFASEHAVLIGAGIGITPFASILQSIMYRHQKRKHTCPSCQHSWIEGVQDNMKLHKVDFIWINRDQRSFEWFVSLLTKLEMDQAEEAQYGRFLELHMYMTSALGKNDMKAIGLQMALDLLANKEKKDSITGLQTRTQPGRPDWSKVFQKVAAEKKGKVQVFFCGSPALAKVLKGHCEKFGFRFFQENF
NADPH oxidase 4 (Homo sapiens), sequence (Q9NPH5 whole entry, looked up): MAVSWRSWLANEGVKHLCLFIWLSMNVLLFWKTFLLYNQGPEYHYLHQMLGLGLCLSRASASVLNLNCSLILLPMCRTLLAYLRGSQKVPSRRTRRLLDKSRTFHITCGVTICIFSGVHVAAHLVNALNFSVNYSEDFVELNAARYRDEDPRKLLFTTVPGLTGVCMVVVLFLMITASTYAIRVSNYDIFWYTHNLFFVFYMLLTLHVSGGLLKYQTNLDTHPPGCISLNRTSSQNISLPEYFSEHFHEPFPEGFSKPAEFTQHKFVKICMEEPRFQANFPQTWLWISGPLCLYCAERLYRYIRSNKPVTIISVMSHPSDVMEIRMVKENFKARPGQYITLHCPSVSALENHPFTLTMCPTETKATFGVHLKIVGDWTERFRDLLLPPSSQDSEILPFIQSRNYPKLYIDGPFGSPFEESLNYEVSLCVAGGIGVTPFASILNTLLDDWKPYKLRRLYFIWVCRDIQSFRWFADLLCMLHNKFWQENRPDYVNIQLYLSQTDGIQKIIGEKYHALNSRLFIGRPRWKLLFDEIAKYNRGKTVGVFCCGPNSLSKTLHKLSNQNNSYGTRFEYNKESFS
Streptavidin (Streptomyces avidinii), sequence (P22629 whole entry, looked up): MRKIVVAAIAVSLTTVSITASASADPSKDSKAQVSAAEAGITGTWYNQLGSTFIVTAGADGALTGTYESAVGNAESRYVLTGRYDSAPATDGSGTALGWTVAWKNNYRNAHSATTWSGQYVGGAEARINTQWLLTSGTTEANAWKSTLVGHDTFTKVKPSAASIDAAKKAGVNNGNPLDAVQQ
NADPH oxidase 2 (Homo sapiens), sequence (P04839 whole entry, looked up): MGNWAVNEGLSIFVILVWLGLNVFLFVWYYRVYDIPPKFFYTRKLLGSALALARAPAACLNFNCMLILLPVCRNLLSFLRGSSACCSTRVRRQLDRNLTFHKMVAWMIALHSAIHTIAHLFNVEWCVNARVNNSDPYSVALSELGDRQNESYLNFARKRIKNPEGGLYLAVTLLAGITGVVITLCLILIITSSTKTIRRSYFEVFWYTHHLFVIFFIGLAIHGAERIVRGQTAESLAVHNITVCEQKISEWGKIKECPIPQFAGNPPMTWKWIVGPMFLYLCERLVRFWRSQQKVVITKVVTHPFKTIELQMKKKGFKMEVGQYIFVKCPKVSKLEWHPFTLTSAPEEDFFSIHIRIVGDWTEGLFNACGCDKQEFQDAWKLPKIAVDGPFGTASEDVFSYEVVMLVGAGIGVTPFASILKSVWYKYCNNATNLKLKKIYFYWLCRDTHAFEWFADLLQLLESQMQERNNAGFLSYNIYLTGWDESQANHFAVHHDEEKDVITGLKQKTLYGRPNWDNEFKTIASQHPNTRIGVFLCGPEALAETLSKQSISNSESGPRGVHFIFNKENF

Regarding `COc1ccc([Si](C)(C)[C@H]2[C@H](CC(=O)N3CCC[C@H]3CO)O[C@@]3(C(=O)N(Cc4ccc(N5CCOC5=O)cc4)c4ccccc43)[C@@H]2C)cc1`, the composite z-score was 0.434 in test [1]; -0.0564 in [6]; 0.235 in test [7]; 0.702 in the test with Torsin-1A (Homo sapiens) [8]; 0.64 in the test with Torsin-1A (Homo sapiens) [9]; 2.05 in test [10]. The compound also gave a composite z-score in test [12] of 0.298. In addition, the z-score was -2.09 (inactive) in test [2]; 0.11 (inactive) in [3]; 0.702 (inactive) in test [4]; -0.101 (inactive) in test [5]; 0.397 (inactive) in [11]; 9.5 (active) in [13]. The z-score was 1.8 (inactive) in test [14]; 0.088 (inactive) in test [15]; 0.746 (inactive) in [16]; 0.0491 in test [17]; 1.94 (inactive) in test [18]; -0.0662 (inactive) in test [19]. This compound had a z-score in [20] of 3.78.

In the case of `O=C(NCCN1CCOCC1)[C@@H]1c2ccccc2C(=O)N(C2Cc3ccccc3C2)[C@H]1c1ccc(CO)cc1`, the composite z-score is -0.136 in test [1]; -0.456 in test [6]; -0.0509 in [7]; 1.3 with Torsin-1A (Homo sapiens) [8]; 0.966 in the test with Torsin-1A (Homo sapiens) [9]; 0.105 in test [10]. The composite z-score in [12] is -0.0292. Moreover, the z-score was -1.59 (inactive) in test [2]; -0.264 (inactive) in test [3]; 0.118 (inactive) in test [4]; -1.42 (inactive) in test [5]; 2.03 (inactive) in [11]; 3.11 (inactive) in [13]. Also, the z-score in test [14] is -0.0966 (inactive); in [15] it was -0.056 (inactive); in test [16], 0.0832 (inactive); in test [17] it was 1.31; in test [18], 0.182 (inactive); in [19] it was 0.855 (inactive). The same compound yielded a z-score in [20] of -0.0278.

In the case of `COc1ccc([Si](C)(C)[C@@H]2[C@@H](CCO)O[C@]3(C(=O)N(Cc4ccccc4)c4ccc(N5C(=O)c6cccc7cccc5c67)cc43)[C@H]2C)cc1`, the composite z-score in test [1] was -0.328; in test [6] it was 0.305; in test [7], -0.179; with Torsin-1A (Homo sapiens) [8], -1.07; with Torsin-1A (Homo sapiens) [9], -0.909; in [10], -0.204. In addition, the composite z-score in test [12] was -0.0111. In addition, the z-score was -4 (inactive) in test [2]; -0.441 (inactive) in test [3]; 2.39 (inactive) in test [4]; 0.302 (inactive) in test [5]; 0.487 (inactive) in test [11]; 2.72 (inactive) in test [13]. For the same compound, the z-score in test [14] is 2.2 (inactive); in test [15], 0.504 (inactive); in test [16] it was 1.16 (inactive); in test [17], -0.0126; in [18], 0.326 (inactive); in test [19], 0.1 (inactive). The compound also gave a z-score in [20] of 2.32.

With `CCCCCC1=C2CNC(C)(C(=O)OC)C=C2C(C)C1=O` (stereo not given), the composite z-score is 0.0456 in [1]; -0.162 in test [6]; 0.0319 in [7]; -0.92 with Torsin-1A (Homo sapiens) [8]; -0.38 with Torsin-1A (Homo sapiens) [9]; -0.134 in test [10]. The composite z-score in test [12] is -0.0236. The z-score in test [2] is -0.169 (inactive); in [3], 0.18 (inactive); in test [4], 1.34 (inactive); in [5], 1.76 (inactive); in test [11], -1.81 (inactive); in [13] it was 0.585 (inactive). The z-score in test [14] was 0.0544 (inactive); in [15], 0.777 (inactive); in test [16], 0.373 (inactive); in test [17], -0.628; in test [18], 0.116 (inactive); in test [19], -2.6 (inactive). In test [20], this compound displayed a z-score of -3.07.

For `CN(C)C(=O)[C@]1(CCC(=O)OC(C)(C)C)N=C(c2ccc(OCCCO)cc2)O[C@@H]1c1ccccc1CN=[N+]=[N-]`, the composite z-score is 1.44 in test [1]; 0.588 in test [6]; -0.071 in test [7]; 1.53 with Torsin-1A (Homo sapiens) [8]; 1.24 with Torsin-1A (Homo sapiens) [9]; -0.646 in [10]. This compound also returned a composite z-score in test [12] of -0.182. Further, the z-score in [2] is -1.5 (inactive); in [3], -1.42 (inactive); in [4] it was -0.744 (inactive); in [5], -0.147 (inactive); in [11] it was 0.636 (inactive); in test [13] it was 29.8 (active). The z-score was 25.2 (active) in test [14]; 2.29 (inactive) in [15]; 3.77 (inactive) in test [16]; -0.175 in [17]; 0.629 (inactive) in test [18]; 2.22 (inactive) in [19]. The same compound registered a z-score in [20] of 1.19.
